Source: PubChem BioAssay (Tox21)
Where “and” joins values, the source holds several entries; their conditions need not be identical. Identical values can stand only once. Inconclusive results are not listed. Entries that show only a call come without a potency. The source holds several records for some structures; these can differ, active in one and inactive in another. Calls of active or inactive are those of the source. Unless noted, calls come from the whole dose curve.

Assays:
[1] = Nuclear factor erythroid 2-related factor 2/antioxidant responsive element (Nrf2/ARE) small molecule agonists: qHTS cell viability counter screen in human keratinocytes (AID 1919968; active = well fitted curve in the direction sought with a large enough effect in the repeat runs; an effect the other way counts as inactive or inconclusive; note: nearly all actives have a fitted effect of over 55% in size; note: potency is the fitted concentration of half-maximal effect); conditions: KeratinoSens HaCaT ARE cells viability, CellTiter-Fluor, 24 h; series mostly up to 92.4 µM
In short: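 Measured as CellTiter-Fluor fluorescence, this readout tracks cytotoxicity in the same wells as the ARE-luciferase screen. HaCaT reporter cells (1,500/well) received compounds after a 5 h pre-incubation and were exposed for 23 h.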

[2] = biological target: Gonadotropin-releasing hormone receptor (Homo sapiens) (UniProt P30968); assay: Human gonadotropin-releasing hormone receptor (GnRHR) small molecule agonists, calcium flux assay in GnRHR-HEK293 cells (AID 1920063); conditions: calcium flux fluorescence, agonist mode; series mostly up to 57.6 µM; note: nearly all actives have a fitted effect of over 35% in size
In short: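 Fluorescence kinetics (480 nm excitation, 540 nm emission; 3 min, 1 s steps) report calcium mobilisation in human GnRHR-HEK293 cells in agonist mode. Dye incubation: 1 h, 37 C.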

[3] = biological target: KiSS-1 receptor (Homo sapiens) (UniProt Q969F8); assay: Human kisspeptin (KISS1R) small molecule agonists, calcium flux assay in KISS1R-HEK293 cells (AID 1920064; active = well fitted curve in the direction sought with a large enough effect in the repeat runs; an effect the other way counts as inactive or inconclusive); conditions: KISS1R-HEK293, calcium flux fluorescence, agonist; series mostly up to 76.8 µM
In short: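 Measures KISS1R agonism through calcium-sensitive dye fluorescence in stably transfected HEK293 cells, read for 3 min after pin-tool compound delivery; 15-point titrations in triplicate.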

[4] = G protein-coupled receptor (GPCR) small molecule agonists, calcium flux assay: HEK293 wild type cell line counter screen (AID 1920065); conditions: HEK293 WT calcium flux, fluorescence, agonist mode; series mostly up to 57.6 µM
In short: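 Readout: fluorescence at 480 nm excitation/540 nm emission, sampled at 1 s intervals for 3 min. Cells had been cultured 18 h, then dye-loaded 1 h at 37 C before compound or ATP addition.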

[5] = p53 small molecule agonists, cell-based qHTS assay with human liver microsomes (AID 1963577); conditions: HCT-116 p53RE-bla with human liver microsomes, ratio, 16 h; series mostly up to 66 µM;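 note: p53 response element beta-lactamase reporter cells with liver microsomes plus NADPH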
In short: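 In this qHTS, p53 response-element beta-lactamase cells receive test compound together with a microsome/NADPH activating system (0.5 mg/mL final each) and are incubated 16 h at 37 C before LiveBLAzer fluorescence detection.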

[6] = p53 small molecule agonists, cell-based qHTS assay with rat liver microsomes (AID 1963578); conditions: HCT-116 p53RE-bla, beta-lactamase ratio, 16 h; series mostly up to 66 µM
In short: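 Agonist mode in p53RE-bla reporter cells, with compounds co-incubated 16 h at 37 C alongside 0.5 mg/mL rat liver microsomes and 0.5 mg/mL NADPH (final), followed by a 2 h LiveBLAzer detection step.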

[7] = p53 small molecule agonists, cell-based qHTS assay with human liver microsomes: qHTS cell viability counter screen (AID 1963579); conditions: p53RE-bla HCT-116 viability, ATP luminescence, 16 h, HLM; series mostly up to 66 µM; note: nearly all actives have a fitted effect of over 45% in size; note: potency is the fitted concentration of half-maximal effect
In short: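 Metabolically activated exposure: compounds, human liver microsomes and NADPH (0.5 mg/mL final apiece) were added to p53RE-bla cells seeded 5 h earlier, left 16 h at 37 C, and then assessed for viability by CellTiter-Glo luminescence.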

[8] = p53 small molecule agonists, cell-based qHTS assay with rat liver microsomes: qHTS cell viability counter screen (AID 1963580); conditions: p53RE-bla HCT-116 + rat microsomes, ATP viability, 16 h; series mostly up to 66 µM; note: nearly all actives have a fitted effect of over 45% in size; note: potency is the fitted concentration of half-maximal effect
In short: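 In HCT-116 cells carrying a p53 response element-bla reporter, compounds were metabolically activated in situ by rat liver microsomes with NADPH over 16 h. Cell ATP content then served as the cytotoxicity measure.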

[9] = p53 small molecule agonists, cell-based qHTS assay: qHTS cell viability counter screen (AID 1963581); conditions: p53RE-bla HCT-116 viability, ATP luminescence, 16 h; series mostly up to 66 µM; note: nearly all actives have a fitted effect of over 45% in size; note: potency is the fitted concentration of half-maximal effect
In short: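 In the same plates used for the p53 bla reporter, HCT-116 cells given compounds for 16 h at 37 C received CellTiter-Glo; luminescence was recorded 30 min later at room temperature.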

[10] = biological target: 5-hydroxytryptamine receptor 2A (Homo sapiens) (UniProt P28223); assay: 5-hydroxytryptamine receptor 2A (HTR2A) small molecule antagonists, cell-based qHTS assay (AID 1963586); conditions: HTR2A-CHO cells, DOI-induced calcium flux, fluorescence; series mostly up to 61.5 µM; note: nearly all actives have a fitted effect of over 45% in size
In short: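 Antagonist-mode intracellular calcium assay: DOI (4 nM) added after 5 min compound pre-incubation at room temperature to dye-loaded HTR2A-CHO cells. Fluorescence followed for 3 min, sampled every second.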

[11] = biological target: 5-hydroxytryptamine receptor 2A (Homo sapiens) (UniProt P28223); assay: 5-hydroxytryptamine receptor 2A (HTR2A) small molecule agonists, cell-based qHTS assay (AID 1963587); conditions: HTR2A-CHO cells, calcium flux fluorescence, agonist mode; series mostly up to 76.8 µM; note: nearly all actives have a fitted effect of over 30% in size; note: potency is the fitted concentration of half-maximal effect
In short: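 HTR2A-CHO cells, plated 18 h at 37 C/5% CO2, dye-loaded 1 h at 37 C; compounds in DMSO added by pin tool (agonist mode). Intracellular calcium flux read as kinetic fluorescence on FDSS over 2 min at 1 s intervals.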

[12] = biological target: Muscarinic acetylcholine receptor M1 (Homo sapiens) (UniProt P11229); assay: Cholinergic receptor muscarinic 1 (CHRM1) small molecule antagonists, cell-based qHTS assay (AID 1963588); conditions: CHRM1-CHO antagonist mode, calcium flux fluorescence; series mostly up to 61.5 µM; note: nearly all actives have a fitted effect of over 40% in size; note: potency is the fitted concentration of half-maximal effect
In short: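 CHRM1-CHO calcium-flux assay, antagonist mode. Cells were seeded 18 h, dye-loaded 1 h at 37 C and given compound for 5 min at RT, then acetylcholine was added at 50nM. FDSS fluorescence was read 3 min; 15 concentrations, three runs.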

[13] = biological target: Muscarinic acetylcholine receptor M1 (Homo sapiens) (UniProt P11229); assay: Cholinergic receptor muscarinic 1 (CHRM1) small molecule agonists, cell-based qHTS assay (AID 1963589); conditions: CHRM1-CHO cells, agonist mode, calcium flux fluorescence; series mostly up to 76.8 µM; note: nearly all actives have a fitted effect of over 35% in size
In short: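 Each compound was tested at 15 concentrations across three independent runs on dye-loaded CHO cells stably expressing human CHRM1, reading intracellular calcium fluorescence kinetically at 1 sec intervals.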

[14] = cAMP Responsive Elements (CRE) small molecule agonists, cell-based qHTS assay (AID 1963590); conditions: CRE-bla HEK293T, beta-lactamase FRET ratio, 3 h; series mostly up to 92.4 µM
In short: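 Cell line: CRE-bla HEK 293T; medium DMEM/10% dialyzed FBS/0.1 mM NEAA/1 mM pyruvate/25 mM HEPES; 3 h compound exposure; beta-lactamase FRET readout after 2 h substrate loading at RT.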

[15] = cAMP Responsive Elements (CRE) small molecule antagonists, cell-based qHTS assay (AID 1963591; active = well fitted inhibition curve with a large enough effect in the signal ratio in the repeat runs, not every such curve was filed as active; the % refers to the signal ratio); conditions: CRE-bla HEK293T, beta-lactamase FRET ratio; series mostly up to 92.4 µM
In short: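 Inhibition of NKH477-driven (0.25 uM final) CRE-beta-lactamase signal in HEK293T cells, 3 h compound exposure at 37 °C, detected by FRET substrate fluorescence.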

[16] = biological target: Beta-2 adrenergic receptor (Homo sapiens) (UniProt P07550); assay: Adrenergic beta2 receptor (ADRB2) small molecule antagonists, cell-based qHTS assay (AID 1963592); conditions: CHO-ADRB2 cells, isoproterenol-stimulated cAMP HTRF ratio, 0.5 h; series mostly up to 92.4 µM; note: nearly all actives have a fitted effect of over 50% in size; note: potency is the fitted concentration of half-maximal effect
In short: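 Cells (CHO, stable ADRB2 overexpression) incubated 18-20hr at 37C; compounds added from DMSO; agonist mix (1nM isoproterenol, 100uM IBMX, 25uM Ro-20-1724) added; 0.5hr RT; d2-cAMP and anti-cAMP-cryptate added; 1hr RT; 665/615 nm read.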

[17] = biological target: Beta-2 adrenergic receptor (Homo sapiens) (UniProt P07550); assay: Adrenergic beta2 receptor (ADRB2) small molecule agonists, cell-based qHTS assay (AID 1963593); conditions: CHO-ADRB2 cells, cAMP HTRF, 30 min; series mostly up to 92.4 µM;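 note: CHO cells stably overexpressing human ADRB2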
In short: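 CHO cells stably over-expressing ADRB2 were plated overnight at 37C, then dosed with compounds plus a stimulation mix containing 100uM IBMX and 25uM Ro-20-1724 for 0.5hr at room temperature. cAMP was measured by HTRF competition, 1hr.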

[18] = biological target: D(2) dopamine receptor (Homo sapiens) (UniProt P14416); assay: Dopamine D2 receptor (DRD2) small molecule agonists, cell-based qHTS assay (AID 1963594); conditions: HEK293-DRD2 cAMP HTRF, agonist mode, 30 min; series mostly up to 92.4 µM; note: nearly all actives have a fitted effect of over 35% in size
In short: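 HEK293 cells stably expressing DRD2 were cultured 24 h at 37 C, then given Ro20-1724 (0.1 mM final) and compounds for 10 min at room temperature. NKH477 (200nM) was then added for 30 min. cAMP was read by HTRF.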

[19] = biological target: D(2) dopamine receptor (Homo sapiens) (UniProt P14416); assay: Dopamine D2 receptor (DRD2) small molecule antagonists, cell-based qHTS assay (AID 1963595; active = well fitted inhibition curve with a large enough effect in the signal ratio in the repeat runs, with a control signal flat; the % refers to the signal ratio); conditions: HEK293-DRD2 cAMP HTRF antagonist mode; series mostly up to 92.4 µM
In short: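 Antagonism was scored as restored cAMP in HEK293-DRD2 cells. These cells were stimulated with 200 nM NKH477 and 12 nM quinpirole for 30 min at room temperature, in the presence of 0.1 mM Ro20-1724.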

[20] = p53 small molecule agonists, cell-based qHTS assay (AID 1963582; active = well fitted activation curve with a large enough effect in the signal ratio in the repeat runs, not every such curve was filed as active; the % refers to the signal ratio); conditions: HCT-116 p53RE-bla reporter, beta-lactamase FRET ratio, 16 h; series mostly up to 66 µM
In short: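 Compounds are pin-transferred in DMSO onto p53RE-bla cells and incubated 16 h at 37 C. The B/G FRET beta-lactamase substrate is then applied for 2 h at RT and fluorescence recorded.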

Sequence of KiSS-1 receptor (Homo sapiens) (Q969F8 whole entry, looked up): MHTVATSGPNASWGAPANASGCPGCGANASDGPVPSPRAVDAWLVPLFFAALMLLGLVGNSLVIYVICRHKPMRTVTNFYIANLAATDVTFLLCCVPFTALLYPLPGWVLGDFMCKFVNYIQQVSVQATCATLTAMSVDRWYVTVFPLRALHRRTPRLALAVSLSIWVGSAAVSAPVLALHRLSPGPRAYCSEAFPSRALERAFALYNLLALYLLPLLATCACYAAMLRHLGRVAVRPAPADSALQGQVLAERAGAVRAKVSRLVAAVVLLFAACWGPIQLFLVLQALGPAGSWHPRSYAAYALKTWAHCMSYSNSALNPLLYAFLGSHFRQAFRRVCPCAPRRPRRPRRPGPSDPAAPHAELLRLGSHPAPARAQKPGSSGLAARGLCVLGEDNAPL
Sequence of Gonadotropin-releasing hormone receptor (Homo sapiens) (P30968 whole entry, looked up): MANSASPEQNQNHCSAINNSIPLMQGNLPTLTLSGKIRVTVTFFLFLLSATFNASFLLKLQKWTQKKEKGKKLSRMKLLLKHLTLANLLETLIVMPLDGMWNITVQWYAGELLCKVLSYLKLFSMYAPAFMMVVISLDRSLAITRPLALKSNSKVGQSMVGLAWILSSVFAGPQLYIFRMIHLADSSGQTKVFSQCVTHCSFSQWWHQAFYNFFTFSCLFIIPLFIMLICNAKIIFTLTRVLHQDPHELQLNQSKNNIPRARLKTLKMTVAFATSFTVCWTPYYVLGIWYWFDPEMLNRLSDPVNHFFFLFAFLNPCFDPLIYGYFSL
Sequence of Beta-2 adrenergic receptor (Homo sapiens) (P07550 whole entry, looked up): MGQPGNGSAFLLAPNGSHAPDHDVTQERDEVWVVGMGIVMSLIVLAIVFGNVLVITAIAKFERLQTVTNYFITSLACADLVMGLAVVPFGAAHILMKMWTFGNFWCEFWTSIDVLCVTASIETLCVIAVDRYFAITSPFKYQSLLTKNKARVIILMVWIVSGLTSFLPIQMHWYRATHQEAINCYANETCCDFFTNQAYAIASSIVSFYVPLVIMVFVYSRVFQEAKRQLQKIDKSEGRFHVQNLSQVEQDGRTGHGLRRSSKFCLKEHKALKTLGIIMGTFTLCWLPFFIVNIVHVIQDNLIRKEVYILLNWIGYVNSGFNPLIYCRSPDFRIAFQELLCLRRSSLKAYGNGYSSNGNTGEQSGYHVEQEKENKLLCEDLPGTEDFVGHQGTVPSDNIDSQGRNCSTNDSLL
Sequence of D(2) dopamine receptor (Homo sapiens) (P14416 whole entry, looked up): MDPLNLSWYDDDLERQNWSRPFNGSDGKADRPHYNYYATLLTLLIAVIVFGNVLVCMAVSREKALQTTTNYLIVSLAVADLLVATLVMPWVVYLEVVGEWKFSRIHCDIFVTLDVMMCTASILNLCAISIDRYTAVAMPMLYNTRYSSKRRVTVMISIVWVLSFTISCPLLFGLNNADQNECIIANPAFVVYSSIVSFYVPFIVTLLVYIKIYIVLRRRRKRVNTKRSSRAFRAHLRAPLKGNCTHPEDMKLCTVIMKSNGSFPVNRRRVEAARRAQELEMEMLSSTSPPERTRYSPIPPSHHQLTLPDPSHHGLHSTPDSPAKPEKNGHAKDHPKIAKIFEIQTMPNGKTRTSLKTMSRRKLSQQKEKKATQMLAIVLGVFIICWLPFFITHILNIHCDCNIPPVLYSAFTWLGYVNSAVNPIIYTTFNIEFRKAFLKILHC
Sequence of Muscarinic acetylcholine receptor M1 (Homo sapiens) (P11229 whole entry, looked up): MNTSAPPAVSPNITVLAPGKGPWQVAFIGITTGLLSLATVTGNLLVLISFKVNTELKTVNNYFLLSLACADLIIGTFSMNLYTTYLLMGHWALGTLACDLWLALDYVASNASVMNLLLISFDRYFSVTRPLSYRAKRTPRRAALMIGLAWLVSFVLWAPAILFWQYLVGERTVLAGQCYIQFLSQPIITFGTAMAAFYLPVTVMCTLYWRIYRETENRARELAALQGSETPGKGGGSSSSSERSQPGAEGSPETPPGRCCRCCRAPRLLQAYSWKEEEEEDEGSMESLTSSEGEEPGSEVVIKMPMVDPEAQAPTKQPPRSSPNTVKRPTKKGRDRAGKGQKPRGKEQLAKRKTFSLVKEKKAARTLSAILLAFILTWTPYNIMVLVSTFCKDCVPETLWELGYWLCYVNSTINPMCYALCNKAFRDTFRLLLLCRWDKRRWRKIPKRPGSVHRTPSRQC
Sequence of 5-hydroxytryptamine receptor 2A (Homo sapiens) (P28223 whole entry, looked up): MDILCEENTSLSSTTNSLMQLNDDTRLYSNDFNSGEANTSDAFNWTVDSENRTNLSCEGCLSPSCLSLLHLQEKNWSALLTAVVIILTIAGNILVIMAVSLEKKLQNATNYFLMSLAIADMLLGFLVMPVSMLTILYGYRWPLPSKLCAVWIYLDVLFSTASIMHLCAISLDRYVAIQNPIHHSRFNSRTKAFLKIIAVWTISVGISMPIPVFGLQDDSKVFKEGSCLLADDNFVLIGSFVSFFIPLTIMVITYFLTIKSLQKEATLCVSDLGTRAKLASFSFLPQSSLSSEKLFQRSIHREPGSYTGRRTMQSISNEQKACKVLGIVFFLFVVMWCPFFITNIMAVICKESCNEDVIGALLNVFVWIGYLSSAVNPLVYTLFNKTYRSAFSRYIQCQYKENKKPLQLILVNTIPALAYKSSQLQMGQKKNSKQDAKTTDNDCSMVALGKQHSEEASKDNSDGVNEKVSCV

Compound	Potency [1]	Potency [2]	Potency [3]	Potency [4]	Potency [5]	Potency [6]	Potency [7]	Potency [8]	Potency [9]	Potency [10]	Potency [11]	Potency [12]	Potency [13]	Potency [14]	Potency [15]	Potency [16]	Potency [17]	Potency [18]	Potency [19]	Potency [20]
CC(C)(C)OCC1CO1 (stereo unspecified)	inactive	inactive	inactive	inactive	inactive	inactive	inactive	inactive	inactive	inactive	inactive	inactive	inactive	inactive	inactive	inactive	inactive	inactive	inactive	–
CCC(C)(C)C1CCC(OC)CC1 (stereo unspecified)	inactive	inactive	inactive	inactive	inactive	inactive	inactive	–	inactive	inactive	inactive	–	inactive	inactive	inactive	inactive	inactive	inactive	inactive	inactive
CC1=C(O)C(=O)OC1C (stereo unspecified)	inactive	inactive	inactive	inactive	inactive	inactive	inactive	inactive	inactive	inactive	inactive	–	inactive	inactive	inactive	inactive	inactive	inactive	inactive	inactive
CCN[C@H]1CN(CCCOC)S(=O)(=O)c2sc(S(N)(=O)=O)cc21	inactive	inactive	inactive	inactive	inactive	inactive	inactive	inactive	–	inactive	inactive	inactive	inactive	inactive	inactive	inactive	inactive	–	inactive	inactive
CCCC(=O)Nc1ccc(O)c(C(C)=O)c1	inactive	inactive	inactive	inactive	inactive	inactive	inactive	inactive	inactive	inactive	inactive	inactive	inactive	inactive	inactive	inactive	–	inactive	inactive	inactive
CC1=CC(=O)c2ccccc2C1=O	27.3 µM (active) and 26.6 µM (active)	inactive	inactive	inactive	inactive	inactive	inactive	inactive	40.8 µM (active) and inactive	inactive	inactive	inactive	inactive	–	inactive	inactive	inactive	inactive	inactive	inactive
OC1CCCCCCCCCCC1	inactive	inactive	inactive	inactive	inactive	inactive	inactive	inactive	inactive	inactive	6.23 µM (active)	inactive	inactive	–	inactive	inactive	–	inactive	inactive	inactive
NCC1CCCC(CN)C1 (stereo unspecified)	inactive	inactive	inactive	inactive	inactive	inactive	inactive	inactive	inactive	inactive	inactive	18.8 µM (active)	inactive	inactive	–	inactive	inactive	–	inactive	inactive
Cc1ccc(C(C)(C)C)cc1	inactive	inactive	inactive	inactive	inactive	inactive	inactive	inactive	–	inactive	inactive	inactive	inactive	inactive	inactive	–	inactive	inactive	inactive	inactive
OCCOCCN1CCN(C2=Nc3ccccc3Sc3ccccc32)CC1	inactive	inactive	inactive	inactive	inactive	inactive	inactive	inactive	inactive	–	–	–	–	–	–	inactive	inactive	inactive	inactive	inactive
O=C1CCCCCCCCCCCCCCCO1	inactive	inactive	inactive	inactive	inactive	inactive	inactive	inactive	inactive	–	inactive	inactive	inactive	inactive	inactive	inactive	–	inactive	–	–
CC(C)COC(=O)c1ccccc1O	inactive	inactive	inactive	inactive	inactive	inactive	inactive	inactive	inactive	inactive	inactive	–	inactive	inactive	inactive	inactive	inactive	inactive	–	inactive
COc1ccc(CCN2CCC(Nc3nc4ccccc4n3Cc3ccc(F)cc3)CC2)cc1	11.1 µM (active) and 23.7 µM (active)	inactive	inactive	inactive	inactive	inactive	14.8 µM (active) and inactive	26.3 µM (active) and inactive	13.2 µM (active)	–	–	–	–	–	–	55.7 µM (active) and inactive	–	inactive	–	inactive
Clc1cccc(Cl)c1NC1=NCCN1	inactive	inactive	inactive	inactive	inactive	inactive	inactive	inactive	inactive	–	–	–	–	inactive	inactive	inactive	inactive	inactive	inactive	inactive
CC(C)CCCCOC(=O)c1ccccc1C(=O)OCCCCC(C)C	inactive	inactive	inactive	inactive	inactive	inactive	inactive	inactive	inactive	inactive	inactive	inactive	inactive	inactive	inactive	inactive	inactive	inactive	inactive	–
